Bioassay records: PubChem BioAssay, National Center for Advancing Translational Sciences (NCATS)
Rows were chosen to be rich in hits. Some 15% of all compounds tested hit in one or more screens of this group.
ELG1 DNA repair: ELG1-dependent DNA repair inhibition; HEK293T ELG1-luciferase reporter, luminescence, 16 h; DNA damage induced by 5-fluorouridine; Potency, µM (doses to about 46.1 µM), for inactives: at the highest dose activity change, negative = inhibition, actives largely listed as inhibitors; 330,000 compounds, 2.3% hits; also: nearly all actives have a fitted effect of over 55% in size
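HEK293T cells expressing luciferase-tagged ELG1 (2,000/well) received 5-Fluorouridine plus compound or DMSO for 16 hr at 37 °C. Luciferase was read by ONE-Glo luminescence after 30 min at room temperature.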
TDP1 cell CPT: growth inhibition of DT40 Tdp1-/-;hTDP1 cells with camptothecin (screen for TDP1 inhibitors); AID 686979; chicken DT40 Tdp1-/-;hTDP1 cells + 20 nM CPT, ATP luminescence, 48 h; Potency, µM (top dose mostly 46.2 µM), for inactives: top-dose activity change, negative = growth inhibition, most hits filed as inhibitors; 420,000 compounds, 12% hits; also: nearly all actives have a fitted effect of over 55% in size
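Chicken DT40 Tdp1-/- cells stably complemented with human TDP1 were seeded at 400 cells/well in medium containing 20 nM camptothecin, exposed to pin-transferred compounds, and grown at 37 °C for at least 48 hr. Viability was read as ATP luminescence.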
Gal4-VP16 FLuc: counter-screen for ROR gamma inhibitors: Gal4-VP16 reporter | Drosophila S2 Gal4-VP16 UAS-luciferase, luminescence, 20 h | Potency, µM (top dose mostly 53.6 µM), without a hit: top-dose activity, negative = inhibition, usual class: inhibitors | 310,000 compounds, 3.5% hits | AID 2546;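 also: Gal4-VP16 expression switched on by copper sulfate through the metallothionein promoter; nearly all actives have a fitted effect of over 50% in size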
12-LOX inh: blocks human arachidonate 12S-lipoxygenase | P18054 | purified 12hLO, xylenol orange hydroperoxide absorbance | Potency, µM (highest dose often 108 µM), for inactives: top-dose activity change, negative = inhibition, hits mostly inhibitors | 580,000 compounds, 1.1% hits
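Purified human 12hLO (150 nM final) in 25 mM Hepes, 0.01% Triton X-100, pH 7.0 was preincubated 15 min at room temperature with compound. Then 40 uM arachidonic acid was added, 30 min. Hydroperoxide was read by Fe-XO absorbance ratio 573/405 nm.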
DT40 TDP1 no CPT: qHTS for Inhibitors of human tyrosyl-DNA phosphodiesterase 1 (TDP1): qHTS in cells in absence of CPT | DT40 Tdp1-/- hTDP1 cells, no CPT, ATP luminescence, 48 h | Potency, µM (titrated, usually from 46.2 µM), for inactives: at the top dose activity change, negative = growth inhibition, actives largely listed as inhibitors | 420,000 compounds, 15% hits | AID 686978, 2013; also: nearly all actives have a fitted effect of over 55% in size
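Compound effects on proliferation are scored in DT40 Tdp1-/-;hTDP1 cells in the absence of CPT. ATP levels (CellTiter-Glo luminescence) are recorded after a ≥48 hr, 37 °C incubation.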
RORg inh: blocks mouse ROR gamma transcriptional activity; Drosophila S2 Gal4-RORgamma UAS-luciferase reporter, 20 h; Potency, µM (highest dose often 53.6 µM), without a hit: at the highest dose activity change, negative = inhibition, usual class: inhibitors; 310,000 compounds, 5.4% hits; also: nearly all actives have a fitted effect of over 60% in size
Target sequence (P51450 whole entry, looked up, the tested form may be a part): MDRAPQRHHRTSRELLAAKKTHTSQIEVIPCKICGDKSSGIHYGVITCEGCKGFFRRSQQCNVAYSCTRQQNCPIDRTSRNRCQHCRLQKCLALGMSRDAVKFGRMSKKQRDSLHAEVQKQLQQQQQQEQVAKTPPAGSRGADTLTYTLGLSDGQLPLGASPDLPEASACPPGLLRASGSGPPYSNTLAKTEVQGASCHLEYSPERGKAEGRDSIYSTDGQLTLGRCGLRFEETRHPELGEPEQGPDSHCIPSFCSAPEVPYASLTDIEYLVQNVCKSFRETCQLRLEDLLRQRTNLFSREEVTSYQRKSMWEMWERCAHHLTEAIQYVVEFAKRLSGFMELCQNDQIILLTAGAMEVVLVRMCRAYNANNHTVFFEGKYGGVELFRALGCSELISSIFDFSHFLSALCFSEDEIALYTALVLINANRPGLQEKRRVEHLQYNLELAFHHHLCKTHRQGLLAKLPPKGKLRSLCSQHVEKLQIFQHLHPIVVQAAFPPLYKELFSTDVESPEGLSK
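A Gal4/UAS one-hybrid system in insect cells: metallothionein-promoter Gal4–ROR gamma fusion plus Photinus luciferase reporter. Copper sulfate 700 uM final, 20 hr ambient incubation, luminescent detection after 10 min with reagent.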
The depositor's hits bear a star; ? = inconclusive; nt = not tested or not shown; [ ] = remark or other dose. Calls follow the shape of the dose curve; as a rule, active = well fitted curve in the direction sought with a large enough effect; inconclusive = small, poorly fitted or top-dose-only effect, or another doubt; inactive = no such curve, though single readings can be large; an effect the other way counts as inactive or inconclusive. % is scaled to controls: 0 for no effect and ±100 for the full control effect; potency is read from the fitted curve at half-maximal effect.

SMILES	ELG1 DNA repair	TDP1 cell CPT	Gal4-VP16 FLuc	12-LOX inh	DT40 TDP1 no CPT	RORg inh
CCc1ccc2oc(C(=O)Nc3cccc4cccnc34)c(C)c2c1	nt	nt	nt	6%	nt	nt
Cc1[nH]c(C)c(S(=O)(=O)N2CCN(c3cccc(Cl)c3)CC2)c1C(=O)N1CCCCC1	16%	21µM*	-6%	?	21µM*	10%
CCOC(=O)N1CCN(c2nc3ccccc3nc2C(C#N)C(=O)NCCc2ccccc2)CC1 (configuration not stated)	?	16µM*	-2%	-12%	21µM*	24%
Cc1ncc(C(O)c2ccccc2)n1Cc1ccccc1 (configuration not stated)	nt	?	nt	0%	23µM*	nt
Cc1ccc(CCNc2nc3ccccc3c3nc(-c4ccccc4)nn23)cc1	nt	?	nt	-17%	?	nt
COc1ccc(N2CCN(CCNC(=O)Nc3ccc(C)c(Cl)c3)CC2)cc1	-22%	23µM*	4%	14%	16µM*	19%
COC(=O)CSc1ncnc2scc(-c3ccccc3)c12	-4%	-29%	6%	5%	-14%	-3%
CCCn1c(C)c(CC(=O)N(C)Cc2cccnc2)c2c1CC(C)(C)CC2=O	nt	nt	nt	22%	nt	nt
O=C(COc1ccc(F)cc1)Nc1ccc2oc(-c3ccccc3F)nc2c1	nt	nt	nt	3%	nt	nt
CCN(CC(=O)Nc1ccc(NC(C)=O)cc1)C(=O)/C=C/c1c(C)nn(-c2ccc(F)cc2)c1Cl	5.8µM*	?	nt	14%	?	nt
CCc1ccc(/C=C(/CC(=O)O)c2nc3ccccc3s2)cc1	nt	nt	nt	-6%	nt	nt
COCCNC(=O)c1ccc(OC2CCN(C/C=C/c3ccc(F)cc3)CC2)c(Cl)c1	nt	nt	nt	17%	nt	nt
COc1ccc(N2CCN(CCNC(=O)Nc3ccc([N+](=O)[O-])cc3OC)CC2)cc1	-11%	29µM*	11%	?	23µM*	14%
O=C(COc1ccccc1)Nc1nnc(-c2ccc(F)cc2)o1	0%	-14%	6.3µM*	10%	-1%	?
Cc1cc(C(=O)O/N=C(\N)c2ccc(C(C)(C)C)cc2)no1	?	-15%	24%	440%	-18%	12%
O=C(Nc1cc(C(F)(F)F)ccc1Cl)c1nn(-c2cccc(Cl)c2)ccc1=O	nt	nt	nt	15%	nt	nt
Cc1sc(NC(=O)c2ccccc2)c(C(c2ccc(Cl)cc2)N2CCN(CCO)CC2)c1C (configuration not stated)	-14%	23µM*	22µM*	?	26µM*	?
Cc1ccc(OCCC(=O)Nc2c(C)nn(C)c2C)cc1C	nt	nt	nt	-3%	nt	nt
NS(=O)(=O)c1ccc(NC(=O)/C=C/c2cn(-c3ccccc3)nc2-c2cccc(Cl)c2)cc1	?	?	-7%[10 µM]	?	29µM*	17%
CC(C)(C)OC(=O)N[C@@H](C(=O)OC(C)(C)C)c1ccccc1	?	?	nt	-6%	?	nt
Clc1ccccc1Cc1nc(-c2ccc(OC3CCNC3)cc2)no1 (configuration not stated)	nt	nt	nt	-3%	nt	nt
CCC(C)NCc1ccc(C)cc1 (configuration not stated)	nt	nt	nt	10%	nt	nt
COc1cc(NC(=O)CSc2nc3cc(C)[nH]c3c(=O)n2C)cc(OC)c1OC	nt	nt	nt	-6%	nt	nt
O=C1CCC/C(=N/Nc2ccc(Cl)cc2)C1	-9%	16µM*	?	?	7.3µM*	27%
O=C(CN1C(=O)NC2(CCc3ccccc32)C1=O)c1ccc(Br)cc1 (configuration not stated)	-9%	?	nt	-19%	-26%	nt
